Measurements as given in PubChem BioAssay (NCATS).
Results filed as inconclusive are left out. The source made the active and inactive calls. The call rests on the fitted dose curve; in most records, active means well fitted cell-killing curve with a large enough effect; inconclusive means small, poorly fitted or top-dose-only effect; inactive means flat fitted curve, though single readings scatter.

Experiment: qHTS of pediatric cancer cell lines to identify multiple opportunities for drug repurposing: Primary screen for BT-37 cells (AID 1347094);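 on activity change, negative = cytotoxic: plate controls were DMSO for no effect and bortezomib for full effect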
Details: BT-37 viability, CellTiter-Glo luminescence, 48 h; series mostly up to 57.3 µM; activity change, negative = cytotoxic: at the top concentration
Summary of the method: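 Phenotypic viability qHTS, 48 h compound exposure, CellTiter-Glo luminescence read-out; multi-concentration dosing so that potency and efficacy derive directly from the primary screen's curves.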
Potency means the concentration at half of the fitted maximal effect.

Row | Structure (SMILES) | Potency | activity change, negative = cytotoxic
1 | Cc1nc(N)sc1-c1ccnc(Nc2ccc(N3CCOCC3)cc2)n1 | 24.3 µM (active) | 
2 | O=C1c2ccccc2-[n+]2ccc3c([nH]c4ccccc43)c21 | 2.43 µM (active) | 
3 | C[C@H]1[C@H](NC(=O)C(=NOC(C)(C)C(=O)O)c2csc(N)n2)C(=O)N1S(=O)(=O)O |  | 10.7% (inactive)
4 | OC[C@@H](O)[C@H](O)[C@H](O)[C@@H](O)CO | inactive | 
5 | C[N+](C)(C)CCCCCC[N+](C)(C)C |  | 12.6% (inactive)
6 | C[N+]1(C)[C@@H]2CC(OC(=O)[C@H](CO)c3ccccc3)C[C@H]1[C@H]1O[C@@H]12 (stereo not given in full) |  | 25.8% (inactive)
7 | CCOC(=O)O[C@]1(C(=O)OCCl)CC[C@@H]2[C@H]3CCC4=CC(=O)C=C[C@]4(C)[C@@H]3[C@@H](O)C[C@@]21C |  | 21.3% (inactive)
8 | O=C(O)Cc1cccc2ccccc12 | inactive | 
9 | Cc1ccc(C(=O)Nc2cccc(C(F)(F)F)c2)cc1Nc1nc(-c2cccnc2)nc2c1cnn2C | 24.3 µM (active) | 
10 | NCCS |  | 13.7% (inactive)
11 | COc1ccc(-c2coc3cc(O)ccc3c2=O)cc1 |  | 2.08% (inactive)
12 | CN(C)CCC(c1ccccc1)c1ccccn1 (stereo not given) |  | 14.3% (inactive)
13 | COc1cc(O)c2c(c1)C(=O)c1cc(C)cc(O)c1C2=O |  | -2.82% [at 20.1 µM] (inactive)
14 | O=c1c(-c2ccc(O)cc2)coc2cc(O[C@@H]3O[C@H](CO)[C@H](O)[C@H](O)[C@H]3O)ccc12 |  | -1.68% (inactive)
15 | C=C1C(=O)[C@@]23C(CC[C@@H]1[C@H]2O)[C@@]12CO[C@]3(O)[C@@H](O)[C@@H]1C(C)(C)CC[C@@H]2O (stereo not given in full) | 27.3 µM (active) | 
16 | CN[C@@H](C)C(=O)N[C@H]1CN(C(=O)CC(C)C)CC[C@H]2CC[C@@H](C(=O)NC(c3ccccc3)c3ccccc3)N2C1=O | 0.153 µM (active) | 
17 | O=c1ccn([C@@H]2O[C@H](CO)[C@H](O)[C@H]2O)c(=O)[nH]1 |  | 20.2% (inactive)
18 | Cc1[nH]c(C=C2C(=O)Nc3ccc(S(=O)(=O)Cc4c(Cl)cccc4Cl)cc32)c(C)c1C(=O)N1CCC[C@H]1CN1CCCC1 | 27.3 µM (active) | 

Row | Structure (SMILES) | Potency | activity change, negative = cytotoxic
19 | CC(C)C[C@H](CC(=O)O)C(=O)N[C@@H](Cc1c[nH]c2ccccc12)C(=O)N[C@@H](C)c1ccccc1 | 3.06 µM (active) | 
20 | NC[C@@H]1O[C@@H](O[C@H]2[C@@H](O)[C@H](O[C@@H]3[C@@H](O)[C@@H](N)C[C@H](N)[C@H]3O[C@H]3O[C@H](CN)[C@@H](O)[C@@H](O)[C@H]3N)O[C@H]2CO)[C@H](N)[C@@H](O)[C@@H]1O |  | 13.6% (inactive)
21 | O=C1C[C@@H](c2ccc(O)cc2)Oc2cc(O)cc(O)c21 |  | 7.85% (inactive)
22 | O=C(O)c1ccccc1C(=O)Nc1ccc(-c2ccccc2)cc1 |  | 3.06% (inactive)
23 | O=C(O)c1cc(-c2ccccc2)nc2ccccc12 | inactive | 
24 | C[C@@H](O)[C@H]1C(=O)N2C(C(=O)O)=C(S[C@@H]3CN[C@H](C(=O)N(C)C)C3)[C@H](C)[C@H]12 | inactive | 
25 | CC(=Cc1ccccc1)C=C1SC(=S)N(CC(=O)O)C1=O |  | 8.33% (inactive)
26 | COc1ccc2cccc(CCNC(C)=O)c2c1 |  | 15.3% (inactive)
27 | CC(C)C(C)C=CC(C)C1CCC2C3=CC=C4CC(O)CCC4(C)C3CCC21C (stereo not given) |  | 18.1% (inactive)
28 | O=C(NC1CCOCC1)c1ccc(-c2cc(-c3cn[nH]c3-c3ccccn3)ccn2)cc1 |  | 1.25% (inactive)
29 | CC(C)C(=O)Oc1ccc(CO)cc1[C@H](CCN(C(C)C)C(C)C)c1ccccc1 |  | -13.9% (inactive)
30 | O=C1NC(=O)C(c2ccccc2)(c2ccccc2)N1 |  | 1.3% (inactive)
31 | Cn1c(N2CCCCS2(=O)=O)nc(C(=O)NCc2ccc(F)cc2)c(O)c1=O |  | 5.75% (inactive)
32 | CC(C)(C)c1ccc(C(O)CCCN2CCC(C(O)(c3ccccc3)c3ccccc3)CC2)cc1 (stereo not given) |  | -0.711% (inactive)
33 | O=C1NCC2(CCN(CCc3ccccc3)CC2)O1 |  | 8.12% (inactive)
34 | CC(C)(C(=O)NCC(F)(F)C(F)(F)F)C(=O)N[C@@H]1C(=O)Nc2ccccc2-c2ccccc21 | 0.769 µM (active) | 
35 | O=C(O)c1cc(O)c2c(c1)C(=O)c1cccc(O)c1C2=O |  | -3.6% [at 116 µM] (inactive)
